Experimental data reported in PubChem BioAssay (Tox21).
The source made the active and inactive calls. Where a call stands in place of a potency, no number is given. Calls come from the whole dose curve; as a rule, active = well fitted activation curve with a large enough effect in the repeat runs; inconclusive = weak or mixed curves; inactive = flat fitted curve, though single readings scatter.

Experiment: A CellTox Green Cytotoxicity Assay to monitor cytotoxicity in HepG2 cells - 0 hour (AID 1224882); note: nearly all actives have a fitted effect of over 35% in size
Conditions: CellTox Green fluorescence; series mostly up to 76.8 µM
Text: National Center for Advancing Translational Sciences [NCATS]
NIH Chemical Genomics Center [NCGC]
U.S. Environmental Protection Agency [EPA]
National Institutes of Environmental Health Sciences [NIEHS]
National Toxicology Program [NTP]
Cell-based models are critical for drug discovery. Determining the natural cytotoxic effects resulting from test compounds is an essential research activity. A CellTox Green Cytotoxicity Assay to monitor cytotoxicity in real time of continues cell culture during 40 hours of the compound treatment was used to screen Tox21 10K library compounds in HepG2 cells. CellTox Green Cytotoxicity Assay is a nonlytic, homogeneous, biofluorescent method to measure cytotoxicity in cell culture after experimental manipulation. The assay system uses a proprietary asymmetric cyanine dye that is excluded from viable cells but preferentially stains the dead cell's DNA. […] Viable cells produce no appreciable increases in fluorescence. Therefore, the fluorescence signal produced by the binding interaction with dead cell DNA is proportional to cytotoxicity.
The mixture of HepG2 cell suspension and reagents were dispensed at 600cells/6 ul/well in 1536-well tissue culture treated black solid bottom plates using a Multidrop dispenser. After the assay plates were incubated at a 37 C/5% CO2 incubator for 5 hours, 23 nL of compounds dissolved in DMSO, positive and negative controls was transferred to the assay plate by a pintool work station. The plates were incubated at 37 C for 40 hours. The fluorescence intensity were measured at 0h, 8h, 16h, 24h, 32h and 40h time points using ViewLux plate reader during compound treatment.
Potency is the fitted concentration of half-maximal effect.

SMILES	Potency
COc1cc(N)c(Cl)cc1C(=O)NC1CCN(CCCOc2ccc(F)cc2)CC1OC (stereo not given)	inactive
C=CCc1ccccc1OCC(O)CNC(C)C (stereo not given)	inactive
O=C1c2ccccc2C(=O)C1(O)O	inactive
CS(=O)(=O)c1ccc(-c2cn3ccccc3n2)cc1	inactive
CO[C@]1(NC(=O)CSC(F)F)C(=O)N2C(C(=O)O)=C(CSc3nnnn3CCO)CO[C@H]21	inactive
CC(C)C(O)(c1ccc(OC(F)(F)F)cc1)c1cncnc1 (stereo not given)	inactive
CC1(C)O[C@@H]2C[C@H]3[C@@H]4C[C@H](F)C5=CC(=O)C=C[C@]5(C)[C@H]4[C@@H](O)C[C@]3(C)[C@]2(C(=O)CO)O1	inactive
O=C(O)CCCCCCCCCCCBr	inactive
OC[C@H]1O[C@@H](n2cnc3c(=S)nc[nH]c32)[C@H](O)[C@@H]1O	inactive
CN1C(=O)N(c2ccccc2Br)Cc2cnc(Nc3ccc4c(c3)OCC(CO)O4)nc21 (stereo not given)	inactive
O=C(Nc1cccc2c(=O)cc(-c3nn[nH]n3)oc12)c1ccc(OCCCCc2ccccc2)cc1	26.8 µM (active)
CCOc1ccc(Cc2nccc3cc(OCC)c(OCC)cc23)cc1OCC	inactive
O=C1NC(=O)c2cc([N+](=O)[O-])ccc21	inactive
Cc1cccc(N(C)C(=S)Oc2ccc3c(c2)CCC3)c1	inactive
CCC1(CO)COCOC1	inactive
CC(CO)CO	inactive
CCOC(C)=O	inactive
c1csc(SSc2cccs2)c1	inactive
O[C@@H]1CO[C@H]2[C@@H]1OC[C@@H]2O	inactive
Cc1ccc(CO)cc1	inactive

SMILES	Potency
C[C@@H](CN(C)C)CN1c2ccccc2Sc2ccccc21	inactive
C=C(C)C(=O)OCCCCCCCCCCCCC	inactive
Oc1cccc(O)c1O	inactive
Cc1cc2c(OCC(CNC(C)(C)C)OC(=O)c3ccccc3)cccc2[nH]1 (stereo not given)	inactive
CN1C(=O)OC(C)(C)C1=O	inactive
CO/N=C(/C(=O)N[C@@H]1C(=O)N2C(C(=O)O)=C(COC(N)=O)CS[C@H]12)c1ccco1	inactive
C1COC1	inactive
OCCN1CCN(CCCN2c3ccccc3Sc3ccc(Cl)cc32)CC1	inactive
N#CCc1ccc(Cl)cc1Cl	inactive
Clc1cc(Cl)nc(Cl)n1	inactive
Cc1[nH]cnc1CN1CCc2c(c3ccccc3n2C)C1=O	inactive
NC(=O)c1ccncc1	inactive
CCCCCCNC(=O)n1cc(F)c(=O)[nH]c1=O	inactive
CCCCCC[C@@H](O)C/C=C\CCCCCCCC(=O)OCC(O)CO (stereo not given in full)	inactive
Cc1cc(O)ccc1O	inactive
CC1CC(C)C(=O)C1=O (stereo not given)	inactive
C[C@@]12CCC[C@H]1[C@@H]1CC[C@H]3C[C@@H](O)CC[C@]3(C)[C@H]1CC2	inactive
CC/C=C1/OC(=O)c2ccccc21	inactive
CCOC(=O)c1ccc(C#Cc2ccc3c(c2)C(C)(C)CCS3)nc1	inactive
COc1ccccc1N1CCN(CCCCNC(=O)c2ccc(-c3ccc(C(C)=O)cc3)cc2)CC1	inactive
